Shown are actives, neighbours in structure and some others; about 3.9% of the full set was active somewhere.
BRCA1 expr act – BRCA1 expression activation | MCF7-BRCA1-FFLuc reporter, luminescence, 48 h; response scale: scaled: vehicle 0%, 10 µM genistein 100% | Potency, µM (titrated, usually from 46.1 µM), without a hit: at the highest dose activation, hits mostly activators | 1.1% of 380,000 active; note: nearly all actives have a fitted effect of over 80% in size
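Quantitative HTS in MCF7 cells stably reporting BRCA1 expression via firefly luciferase. Compound treatment lasts 48 h at 37 °C in phenol-red free MEM. Activation is expressed relative to genistein at 10 microM and DMSO.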
VDR inh – blocks the human vitamin D receptor; Potency, µM, for inactives: max response, negative = inhibition, usual class: inhibitors; 0.93% of 400,000 active; VDR-SRC2-3 peptide fluorescence polarization, 2 h; P11473; note: % is set by controls: 0 for no effect and ±100 for the full control effect
Target sequence (P11473 whole entry, looked up): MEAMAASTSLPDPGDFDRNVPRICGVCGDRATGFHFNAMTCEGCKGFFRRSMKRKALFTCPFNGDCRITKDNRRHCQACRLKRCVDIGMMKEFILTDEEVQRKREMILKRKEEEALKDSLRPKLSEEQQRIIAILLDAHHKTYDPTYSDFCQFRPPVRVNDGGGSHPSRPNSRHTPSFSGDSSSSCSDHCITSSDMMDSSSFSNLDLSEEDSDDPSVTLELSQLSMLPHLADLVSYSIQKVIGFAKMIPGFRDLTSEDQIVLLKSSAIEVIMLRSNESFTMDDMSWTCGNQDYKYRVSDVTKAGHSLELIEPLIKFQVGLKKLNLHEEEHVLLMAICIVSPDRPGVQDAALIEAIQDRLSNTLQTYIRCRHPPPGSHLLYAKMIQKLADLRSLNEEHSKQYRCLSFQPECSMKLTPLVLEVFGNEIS
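FP read-out; VDR + SRC2-3 coactivator peptide; 23 nl compound by pintool; 2 h RT incubation; reagents held at 4 deg C, protected from light.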
PLK1 PBD inh – PLK1 (human) polo-box domain binding inhibition; Plk1 PBD binding of FITC phosphopeptide, fluorescence polarization; Potency, µM, inactives show max response, negative = inhibition, most hits filed as inhibitors; 2.8% of 360,000 active; AID 720504; note: series mostly up to about 57 µM; % is set by controls: 0 for no effect and ±100 for the full control effect; nearly all actives have a fitted effect of over 65% in size
Tb PFK inh-1 – blocks T. brucei phosphofructokinase; Potency, µM (highest dose often 57.5 µM), inactives show at the highest dose activity, negative = inhibition, hits mostly inhibitors; T. brucei PFK, ADP-Glo luminescence; AID 485367; O15648; 0.17% of 330,000 active;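 note: 0% = uninhibited 1x PFK enzyme wells and -100% = no-enzyme wells; nearly all actives have a fitted effect of over 60% in size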
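In TEA buffer at pH 8.0 with 5 mM MgCl2, enzyme (1.25 nM) converted F6P (0.5 mM) and ATP (0.1 mM) for 45 min at room temperature. ADP product was read by luciferase luminescence.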
Tb PFK KinaseGlo – Tb phosphofructokinase inhibition, orthogonal luminescence; shares compounds with Tb PFK inh-1; Tb PFK enzyme, ATP depletion, Kinase-Glo Plus luminescence; Potency, µM (titrated, usually from 57.5 µM), without a hit: at the top dose inhibition; 47% of 1,100 active; AID 504636; calls by dose curve; note: nearly all actives have a fitted effect of over 60% in size
Tb PFK inh-2 – validation of T. brucei phosphofructokinase inhibitors | shares compounds with Tb PFK inh-1 | purified T. brucei PFK, ADP-Glo luminescence, 45 min | Potency, µM (highest dose often 57.5 µM), for inactives: top-dose activity change, negative = inhibition, usual class: inhibitors | 41% of 1,100 active;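 note: plate controls were full PFK enzyme control for no effect and no enzyme control for full effect; nearly all actives have a fitted effect of over 60% in size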
Numbers without * were called inactive; ! = not confirmed by another sample. Unless noted, calls come from the whole dose curve; as a rule, active = well fitted curve in the direction sought with a large enough effect; inconclusive = small, poorly fitted or top-dose-only effect, or another doubt; inactive = no such curve, though single readings can be large; an effect the other way counts as inactive or inconclusive. Potency is the fitted concentration of half-maximal effect.

How did O=C(c1cc2cc([N+](=O)[O-])ccc2oc1=O)n1cccn1 do in these assays?
BRCA1 expr act: 7%; VDR inh: -1%; PLK1 PBD inh: 0%; Tb PFK inh-1: inconclusive; Tb PFK KinaseGlo: -1%; Tb PFK inh-2: 19%

How did CCOc1ccc(C(=O)OCC(=O)NCc2ccco2)cc1OCC do in these assays?
BRCA1 expr act: -2%; VDR inh: -4%; PLK1 PBD inh: -8%; Tb PFK inh-1: inconclusive; Tb PFK KinaseGlo: inconclusive; Tb PFK inh-2: -15%

Results for O=C(CCC(=O)N1CCOc2ccc(Cl)cc21)NCCN1CCOCC1 ?
BRCA1 expr act: -3%; VDR inh: 7%; PLK1 PBD inh: -13%; Tb PFK inh-1: inconclusive; Tb PFK KinaseGlo: inconclusive; Tb PFK inh-2: inconclusive

Results for COC(=O)N1CCN(c2ccc(Cl)c(Cl)c2)CC1 ?
BRCA1 expr act: 7%; VDR inh: 0%; PLK1 PBD inh: -2%; Tb PFK inh-1: 30µM*; Tb PFK KinaseGlo: 24µM*; Tb PFK inh-2: 30µM*

How did O=c1c(OC2OC(CO)C(O)C(O)C2O)c(-c2ccc(O)c(O)c2)oc2cc(O)cc(O)c12 (centres undefined) do in these assays?
BRCA1 expr act: 7%; VDR inh: 9%; PLK1 PBD inh: 3%; Tb PFK inh-1: 12µM*; Tb PFK KinaseGlo: 8.5µM*; Tb PFK inh-2: 4.3µM*

How did O=C(CCNc1ccc(F)c(Cl)c1)c1ccco1 do in these assays?
BRCA1 expr act: 2%; VDR inh: 7%; PLK1 PBD inh: -11%; Tb PFK inh-1: inconclusive; Tb PFK KinaseGlo: 13µM*; Tb PFK inh-2: 21µM*

Results for CC(C)(C)NC[C@H](O)c1cc(Cl)c(N)c(Cl)c1 ?
VDR inh: -2%

Results for O=C(Nc1cnn(Cc2ccc(Cl)c(Cl)c2)c1)C12CC3CC(CC(C3)C1)C2 ?
BRCA1 expr act: -36%; VDR inh: -2%; PLK1 PBD inh: -4%; Tb PFK inh-1: inconclusive; Tb PFK KinaseGlo: inconclusive; Tb PFK inh-2: inconclusive

Results for Cc1cc(NS(=O)(=O)c2ccc(NC(=O)COc3ccc(Cl)cc3Cl)cc2)no1 ?
BRCA1 expr act: 11%; VDR inh: -6%; PLK1 PBD inh: -4%; Tb PFK inh-1: 2.7µM*; Tb PFK KinaseGlo: 1.5µM*; Tb PFK inh-2: 1.7µM*

What do the screens show for `O=C(O)CC1S/C(=N/N=C/c2ccc(-c3ccccc3[N+](=O)[O-])o2)NC1=O` (centres undefined)?
BRCA1 expr act: 2%; VDR inh: 79µM*; PLK1 PBD inh: -20%; Tb PFK inh-1: inconclusive; Tb PFK KinaseGlo: -31%; Tb PFK inh-2: inconclusive

Results for COc1ccc(-n2sc3ccc(F)cc3c2=O)cc1 ?
BRCA1 expr act: 43%; VDR inh: inconclusive; PLK1 PBD inh: 2.7µM*; Tb PFK inh-1: 6.7µM*; Tb PFK KinaseGlo: inconclusive; Tb PFK inh-2: inconclusive

Results for CCOc1cccc(N2C(=O)/C(=C/c3ccco3)C(=O)NC2=S)c1 ?
BRCA1 expr act: -5%; VDR inh: inconclusive; PLK1 PBD inh: 12µM*; Tb PFK inh-1: inconclusive; Tb PFK KinaseGlo: inconclusive; Tb PFK inh-2: inconclusive

Results for O=C(c1cc2ccccc2oc1=O)N1CCC2(CC1)OCCO2 ?
BRCA1 expr act: 3%; VDR inh: -12%; PLK1 PBD inh: -21%; Tb PFK inh-1: -8%

Results for O=C(O)c1cc2ncc(-c3[nH]ncc3[N+](=O)[O-])cn2n1 ?
BRCA1 expr act: 8%; VDR inh: 4%; PLK1 PBD inh: -14%; Tb PFK inh-1: inconclusive; Tb PFK KinaseGlo: -21%; Tb PFK inh-2: inconclusive

How did CC(=O)OCC1=C(C(=O)O)N2C(=O)[C@@H](NC(=O)CCC[C@@H](N)C(=O)O)[C@H]2SC1 do in these assays?
VDR inh: 2%

What do the screens show for `CN1CCN(c2ccc([N+](=O)[O-])cc2Cl)CC1`?
BRCA1 expr act: 1%; VDR inh: -28%; PLK1 PBD inh: -19%; Tb PFK inh-1: -3%

Results for CC(C)N(C(=O)CSc1nnc(CNc2ccc(F)cc2)o1)C(C)C ?
BRCA1 expr act: -1%; VDR inh: -5%; PLK1 PBD inh: -2%; Tb PFK inh-1: 17µM*; Tb PFK KinaseGlo: inconclusive; Tb PFK inh-2: inconclusive

Results for CC(=O)NCC(N)C(=O)c1ccc(Cl)c(Cl)c1 (centres undefined) ?
BRCA1 expr act: 0%

Results for CN(C)c1ccc(/C=N\NC(=O)c2ccc(Cn3cc(Cl)cn3)cc2)cc1 ?
BRCA1 expr act: -50%; VDR inh: -12%; PLK1 PBD inh: -8%; Tb PFK inh-1: 12µM*; Tb PFK KinaseGlo: 2.7µM*; Tb PFK inh-2: 3.4µM*

Results for OCCN1CCN(C(=S)c2ccc(Cl)c(Cl)c2)CC1 ?
BRCA1 expr act: -14%; VDR inh: 22µM*; PLK1 PBD inh: 4.7µM*; Tb PFK inh-1: 19µM*; Tb PFK KinaseGlo: 5.4µM*; Tb PFK inh-2: 13µM*

What do the screens show for `C[Se]C[C@H](N)C(=O)O`?
VDR inh: 7%

How did CSc1ccc(NC(=O)Nc2ccc(C(=O)NCC(=O)O)cc2)cc1 do in these assays?
BRCA1 expr act: 67%; VDR inh: -7%; PLK1 PBD inh: -17%; Tb PFK inh-1: 13µM*; Tb PFK KinaseGlo: 8.5µM*; Tb PFK inh-2: inconclusive

Results for CC(/C=C\c1cccnc1)=C/C(=O)O ?
BRCA1 expr act: 2%; VDR inh: 16%; PLK1 PBD inh: -17%; Tb PFK inh-1: 15µM*!; Tb PFK KinaseGlo: inconclusive; Tb PFK inh-2: 27µM*

How did O=C1CC(=O)N(c2ccc3c(c2)OCO3)C(=O)N1 do in these assays?
BRCA1 expr act: -13%; VDR inh: -3%; PLK1 PBD inh: inconclusive; Tb PFK inh-1: 18%

How did O=C(CN1C(=O)CN=C(c2ccccc2)c2ccccc21)Nc1cccc(C(F)(F)F)c1 do in these assays?
VDR inh: -12%

How did CC(C)(C)C(=O)[C@@H]1[C@@H]2C(=O)N(c3ccc4c(c3)OCCO4)C(=O)[C@@H]2C2c3ccccc3C=CN21 (some centres undefined) do in these assays?
BRCA1 expr act: -21%; VDR inh: -14%; PLK1 PBD inh: 11µM*; Tb PFK inh-1: inconclusive; Tb PFK KinaseGlo: 2%; Tb PFK inh-2: -1%

Results for CO[C@H]1C=C2CCN(C)[C@@H]2[C@@H]2c3cc4c(cc3C(=O)O[C@H]21)OCO4 ?
VDR inh: 4%

How did CCOC(=O)[C@]12Cc3cc(OC)ccc3[C@H]1N(Cc1ccccc1)C(=O)c1ccccc12 do in these assays?
BRCA1 expr act: -25%; VDR inh: -23%; PLK1 PBD inh: -13%

Results for O=C(CC[N+](=O)[O-])OCC1OC(O)C(OC(=O)CC[N+](=O)[O-])[C@@H](OC(=O)CC[N+](=O)[O-])C1OC(=O)CC[N+](=O)[O-] (some centres undefined) ?
VDR inh: 5%

What do the screens show for `O=C(Nc1ccc2ccccc2c1)c1ccccc1O`?
BRCA1 expr act: -60%; VDR inh: -5%; PLK1 PBD inh: -1%; Tb PFK inh-1: inconclusive; Tb PFK KinaseGlo: -33%; Tb PFK inh-2: inconclusive

Screening results from PubChem.
